Source: PubChem BioAssay AID743130 (Broad Institute, 2013)
Several values for one entry are separate records, joined by “and”; a condition that tells them apart may be missing. Equal entries are not always repeated.

experiment: cell wall integrity pathway activation in yeast – S. cerevisiae reporter strain, C. neoformans project, dry powder, dose response (AID 743130); details: S. cerevisiae Rlm1-lacZ reporter, luminescence, 4 h, hits give high values; at 35 µM unless noted;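 active means fitted curve rises past 20% activation at a concentration no higher than the top valid tested dose; inactive means activity opposite to the expected signal increase, and the rest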

Maximal activation, inactive:
Cc1ccc(OCCn2c(=S)[nH]c3ccccc32)cc1 -4.62%, CCOC(=O)c1c(-c2ccc(F)cc2)csc1NC(=O)CN1CCN(C)CC1 8.68% [at 16 µM], Cc1ccccc1OCCn1c(=S)[nH]c2ccccc21 -3.77% [at 1 µM], S=c1[nH]c2cccc(Cl)c2n1CCOc1ccccc1 -2.44%, COC(=O)C1=C(C)N(Cc2ccc(Cl)cc2)C(=S)NC1c1ccc(Br)cc1 (centres undefined) 9% [at 2.1 µM], Fc1cccc2c1[nH]c(=S)n2CCOc1ccccc1 -3.67% [at 8 µM], CCOC(=O)c1c(-c2ccc(OC)cc2)csc1NC(=O)CN(C)CC(=O)N(C)C -2.31% [at 4.2 µM], O=c1[nH]c2ccccc2n1CCOc1ccccc1 6.24% [at 2.1 µM] and 3.18% [at 2.1 µM], COC(=O)C1=C(C)N(Cc2ccccc2)C(=S)NC1c1ccc(Br)cc1 (centres undefined) 6.99% [at 8 µM], Fc1ccccc1OCCn1c(=S)[nH]c2ccccc21 -3.96%, Cc1ccc(OCCn2c(C)nc3ccccc32)cc1 1.77%, Cc1ccc2c(c1)[nH]c(=S)n2CCOc1ccccc1 1.98%, S=c1[nH]c2ccccc2n1CCOc1ccccc1 3.85% [at 4.2 µM], Cc1ccc(C(C)C)c(OCCn2c(=S)[nH]c3ccccc32)c1 -8.35% [at 0.5 µM], CCOC(=O)c1c(-c2ccc(C(C)(C)C)cc2)csc1NC(=O)CN1CCN(C)CC1 6.67% [at 16 µM], CCOc1ccc(OCCn2c(=S)[nH]c3ccccc32)cc1 -9.4% [at 0.26 µM], Cc1ccc(OCCn2cnc3ccccc32)cc1 -5.3% [at 4.2 µM], S=c1[nH]c2ccccc2n1CCOc1ccc(Cl)cc1 3.89% [at 8 µM], Cc1ccc(OCCn2c(SCCO)nc3ccccc32)c(C(C)C)c1 -2.9% [at 2.1 µM], COC(=O)C1=C(C)N(Cc2ccc(Br)cc2)C(=S)NC1c1ccc(F)cc1 (centres undefined) 9.62% [at 16 µM], CCOC(=O)c1c(-c2ccc(-c3ccccc3)cc2)csc1NC(=O)CNCCN(C)C -12.6%, COC(=O)C1=C(C)N(Cc2ccc(F)cc2)C(=S)NC1c1cccc(F)c1 (centres undefined) 3.69%, COC(=O)C1=C(C)N(Cc2ccc(Br)cc2)C(=S)NC1c1ccc(OC)cc1 (centres undefined) 5.5% [at 0.26 µM], c1ccc(OCCn2cnc3ccccc32)cc1 -5.78% [at 1 µM], CCOC(=O)c1c(-c2ccc(C(C)(C)C)cc2)csc1NC(=O)CN1CCN(CC)CC1 2.55% [at 8 µM], CCOC(=O)c1c(NC(=O)CN2CCN(C)CC2)sc(C)c1-c1ccc(C)cc1 5.75%, CCOC(=O)c1c(-c2ccc(F)cc2)csc1NC(=O)CN1CCN(CC)CC1 7.91% [at 1 µM], Cc1cccc(OCCn2c(=S)[nH]c3cc(C(F)(F)F)ccc32)c1 -9% [at 16 µM], CCOC(=O)c1c(NC(=O)CNCCN(C)C)sc(C)c1-c1ccccc1 -3% [at 2.1 µM]
